In article PMC4336329 (PLoS ONE, 2015):
Hit rate of the full screen: of about 310,000 compounds, about 14,000 (4.5%) showed an effect of 50% or more. The effect is printed as a negative number. This excerpt belongs to a sample that is enriched for strong results.

Each molecule was assayed against human ether-à-go-go-related gene (hERG) potassium channel (human, UniProt Q12809) (assay: primary screen, population patch clamp on CHO cells stably expressing hERG; higher = less effect of the substance).
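Also: peak tail current of the secondary pulse compared with the same well before compound.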

human ether-à-go-go-related gene (hERG) potassium channel, sequence (Q12809 whole entry, looked up): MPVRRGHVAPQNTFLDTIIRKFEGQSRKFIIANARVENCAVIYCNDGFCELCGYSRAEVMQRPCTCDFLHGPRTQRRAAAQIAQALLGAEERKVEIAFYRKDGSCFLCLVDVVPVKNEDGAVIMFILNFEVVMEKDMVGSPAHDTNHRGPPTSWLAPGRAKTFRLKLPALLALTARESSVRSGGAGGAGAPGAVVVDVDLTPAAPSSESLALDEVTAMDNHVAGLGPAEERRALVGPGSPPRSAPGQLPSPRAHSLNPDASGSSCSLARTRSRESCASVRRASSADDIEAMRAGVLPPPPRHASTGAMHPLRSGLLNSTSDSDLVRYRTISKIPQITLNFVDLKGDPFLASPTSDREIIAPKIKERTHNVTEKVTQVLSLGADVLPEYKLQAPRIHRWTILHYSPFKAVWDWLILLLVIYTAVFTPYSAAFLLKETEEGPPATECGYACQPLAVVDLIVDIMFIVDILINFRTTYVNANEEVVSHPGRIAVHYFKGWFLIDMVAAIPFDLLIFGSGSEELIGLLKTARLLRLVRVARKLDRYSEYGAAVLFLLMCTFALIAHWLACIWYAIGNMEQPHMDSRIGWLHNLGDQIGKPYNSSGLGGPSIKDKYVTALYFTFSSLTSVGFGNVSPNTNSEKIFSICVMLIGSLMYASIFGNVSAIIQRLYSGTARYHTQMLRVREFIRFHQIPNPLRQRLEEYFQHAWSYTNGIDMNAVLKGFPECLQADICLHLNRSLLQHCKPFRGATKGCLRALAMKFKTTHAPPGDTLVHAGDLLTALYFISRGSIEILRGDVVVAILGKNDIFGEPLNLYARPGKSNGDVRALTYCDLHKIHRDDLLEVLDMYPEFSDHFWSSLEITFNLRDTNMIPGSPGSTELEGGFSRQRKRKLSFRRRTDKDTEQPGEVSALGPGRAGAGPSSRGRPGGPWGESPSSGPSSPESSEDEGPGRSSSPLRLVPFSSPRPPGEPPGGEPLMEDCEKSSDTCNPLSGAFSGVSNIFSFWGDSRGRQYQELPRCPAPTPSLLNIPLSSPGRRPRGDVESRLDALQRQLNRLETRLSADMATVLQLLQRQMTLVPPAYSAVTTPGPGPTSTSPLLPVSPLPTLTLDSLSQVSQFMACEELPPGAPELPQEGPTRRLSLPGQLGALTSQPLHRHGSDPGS

SMILES | hERG current change (%, negative = inhibition) at 10uM
Cc1ccccc1-c1noc(CNC(=O)COc2ccccc2)n1 | -10.4%
CC(C)(C)NC(=S)NC(=O)C12CCC3CC(CC(C3)C1)C2 | 6.45%
CC(C)CCN1CCC(n2nccc2NC(=O)c2ccc3c(c2)OCO3)CC1 | -5.16%
Cn1c(SCC(=O)c2ccccc2)nnc1-c1cnccn1 | 6.47%
CC(=O)c1cccc(-n2nnnc2SCC(=O)Nc2cccc(NC(=O)c3ccco3)c2)c1 | -60.7%
O=C(N/C(=C/c1ccc(F)cc1)C(=O)N1CCCC1)c1ccccc1 | 19.5%
Cc1ccc(CN2CCSc3ccc(C(=O)N4CCN(c5ncccn5)CC4)cc32)cc1 | 19%
CC1=C(C(=O)OCc2ccccc2)C(c2cccc3ccccc23)NC(=O)N1CCCC(=O)O (stereo not shown) | 20.8%
CCN(CC(=O)Nc1c(F)cccc1F)C(=O)CSCC(=O)Nc1ccc(OC)cc1 | -3.35%
Cc1cccc(NC(=O)CN2C(=O)/C(=C3\SC(=S)N(CC4CCCO4)C3=O)c3ccccc32)c1 (stereo not shown) | 12.9%
Cc1ccc(Nc2ncnc3c2nnn3Cc2ccccc2)cc1 | 8.07%
Cl.OC(COCC1COc2ccccc2O1)CN1CCN(c2ccccc2F)CC1 (stereo not shown) | -58.9%
COc1ccc(F)cc1C(=O)C1CCCN(Cc2cnc(N3CCCC3)s2)C1 (stereo not shown) | -29.4%
CC(C)CC(C(=O)OCC(=O)c1c(N)n(C)c(=O)n(C)c1=O)N1C(=O)c2ccccc2C1=O (stereo not shown) | -27%
CCOC(=O)C1CCCN(Cc2ccc3c(c2)OCO3)C1 (stereo not shown) | -9.12%
CCCCOc1cccc(C(=O)Nc2ccccc2N2CCCC2)c1 | 5.59%
Cc1cc(N2CCN(C)CC2)nc(-c2ccccc2O)n1 | -41.9%
CCOc1cc(CNc2ccc(N(C)C)cc2)cc(Br)c1OCC(=O)NC(C)(C)C | -17%
O=C(CN1C(=O)C2CC=CCC2C1=O)Nc1ccc(OC(F)(F)F)cc1 (stereo not shown) | -14.2%
CC(C)CN1CCN(Cc2cccn2-c2ccccn2)CC1CCO (stereo not shown) | -55.9%
N=c1c(C(=O)NCC2CCCO2)cc2c(=O)n3ccccc3nc2n1C1CCCCC1 (stereo not shown) | -77.3%
COc1ccc(-c2nnc(SCC(=O)Nc3cc(C)on3)o2)cc1 | 14.4%
